# ± gives the standard deviation of the averaged measurements.
# Key:
# Assay in all cases: promoter activity interaction Z-score (Lux/OD deviation from empty-vector control); higher = stronger promoter induction by the compound
# [1] = tested on: E. coli BW25113 acrABp lux reporter
# Summary of the method: (§1)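 Wild-type E. coli BW25113 and three single-gene deletion strains, each carrying a low-copy luxCDABE promoter reporter, were grown at 37°C in 40 µl LB Lennox per well of a 384-well plate. Every compound was applied at four 1:2 dilutions in biological duplicates, and OD600 and luminescence were read every 30 min for 12 h. Integration covered 0–8 h for wild type and 1–9 h for deletion strains, and wells under 10% of the median growth value were removed. Scores are Z-transformed residuals of growth-normalised luminescence fitted against a control.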
# [2] = tested on: E. coli BW25113 marRABp lux reporter
# Summary of the method: as §1
# [3] = tested on: E. coli BW25113 micFp lux reporter
# Summary of the method: as §1
# [4] = tested on: E. coli BW25113 ompFp lux reporter
# Summary of the method: as §1
# [5] = 0.28 µg/ml, genetic background: wild type
# [6] = 0.28 µg/ml, genetic background: ΔmarA
# [7] = 0.28 µg/ml, genetic background: Δrob
# [8] = 0.28 µg/ml, genetic background: ΔsoxS
# [9] = 0.56 µg/ml, genetic background: wild type
# [10] = 0.56 µg/ml, genetic background: ΔmarA
# [11] = 0.56 µg/ml, genetic background: Δrob
# [12] = 0.56 µg/ml, genetic background: ΔsoxS
# [13] = 1.1 µg/ml, genetic background: wild type
# [14] = 1.1 µg/ml, genetic background: ΔmarA
# [15] = 1.1 µg/ml, genetic background: Δrob
# [16] = 1.1 µg/ml, genetic background: ΔsoxS
# [17] = 2.2 µg/ml, genetic background: wild type
smiles,measurement,setting,value
CC[C@H]1OC(=O)[C@H](C)[C@@H](O[C@H]2C[C@@](C)(OC)[C@@H](O)[C@H](C)O2)[C@H](C)[C@@H](O[C@@H]2O[C@H](C)C[C@H](N(C)C)[C@H]2O)[C@](C)(O)C[C@@H](C)CN(C)[C@H](C)[C@@H](O)[C@]1(C)O [Azithromycin],promoter activity interaction Z-score,[1]; [5],0.612 ± 0.28
same,promoter activity interaction Z-score,[1]; [6],-0.667 ± 0.48
same,promoter activity interaction Z-score,[1]; [7],0.324 ± 0.28
same,promoter activity interaction Z-score,[1]; [8],0.489 ± 0.8
same,promoter activity interaction Z-score,[1]; [9],1.13 ± 0.12
same,promoter activity interaction Z-score,[1]; [10],0.048 ± 0.66
same,promoter activity interaction Z-score,[1]; [11],2.23 ± 0.08
same,promoter activity interaction Z-score,[1]; [12],3.66 ± 1.6
same,promoter activity interaction Z-score,[1]; [13],4.08 ± 1
same,promoter activity interaction Z-score,[1]; [14],6.35 ± 6.2
same,promoter activity interaction Z-score,[1]; [15],3.65 ± 1.2
same,promoter activity interaction Z-score,[1]; [16],4.28 ± 1.8
same,promoter activity interaction Z-score,[1]; [17],7.14 ± 1.1
same,promoter activity interaction Z-score,[2]; [5],0.645 ± 0.36
same,promoter activity interaction Z-score,[2]; [6],0.703 ± 1.2
same,promoter activity interaction Z-score,[2]; [7],0.528 ± 0.82
same,promoter activity interaction Z-score,[2]; [8],0.0278 ± 0.18
same,promoter activity interaction Z-score,[2]; [9],1.8 ± 0.42
same,promoter activity interaction Z-score,[2]; [10],1.75 ± 0.93
same,promoter activity interaction Z-score,[2]; [11],1.66 ± 0.88
same,promoter activity interaction Z-score,[2]; [12],3.09 ± 1.8
same,promoter activity interaction Z-score,[2]; [13],4.3 ± 0.46
same,promoter activity interaction Z-score,[2]; [14],4.49 ± 2
same,promoter activity interaction Z-score,[2]; [15],2.983 ± 0.0035
same,promoter activity interaction Z-score,[2]; [16],4.44 ± 2.6
same,promoter activity interaction Z-score,[3]; [5],0.698 ± 0.19
same,promoter activity interaction Z-score,[3]; [6],-0.163 ± 0.0028
same,promoter activity interaction Z-score,[3]; [7],0.125 ± 0.087
same,promoter activity interaction Z-score,[3]; [8],0.248 ± 0.093
same,promoter activity interaction Z-score,[3]; [9],0.273 ± 0.86
same,promoter activity interaction Z-score,[3]; [10],-0.14 ± 0.018
same,promoter activity interaction Z-score,[3]; [11],0.558 ± 0.35
same,promoter activity interaction Z-score,[3]; [12],-0.483 ± 0.018
same,promoter activity interaction Z-score,[3]; [13],-0.839 ± 0.87
same,promoter activity interaction Z-score,[3]; [14],-0.439 ± 0.056
same,promoter activity interaction Z-score,[3]; [15],0.39 ± 0.33
same,promoter activity interaction Z-score,[3]; [16],-0.925 ± 0.18
same,promoter activity interaction Z-score,[3]; [17],-1.39
same,promoter activity interaction Z-score,[4]; [5],0.438 ± 0.0074
same,promoter activity interaction Z-score,[4]; [6],-0.225 ± 0.85
same,promoter activity interaction Z-score,[4]; [7],0.663 ± 0.29
same,promoter activity interaction Z-score,[4]; [8],0.266 ± 1.3
same,promoter activity interaction Z-score,[4]; [9],1.95 ± 0.52
same,promoter activity interaction Z-score,[4]; [10],1.13 ± 0.094
